Results: PubChem BioAssay (NCI)
Compounds without any hit were thinned out: in the full panel of roughly 79,000, 15% have a hit. Rule as the data show it: active = growth inhibition above about 70%; inactive = the rest.

Assays:
[1] = NCI Yeast Anticancer Drug Screen. Data for the rad50 strain (AID 155);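 also: 0% = growth of vehicle-only cultures of the same strain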; conditions: S. cerevisiae rad50 strain growth inhibition; at 50.0 µM; stronger effect = higher value
Summary of the method: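 Vehicle-treated cultures provide the reference for the growth inhibition reported for compound-exposed, repair-deficient yeast.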

[2] = NCI Yeast Anticancer Drug Screen. Data for the mec2-1 strain (AID 157); conditions: S. cerevisiae mec2-1 strain, at 50.0 µM, stronger effect = higher value
Summary of the method: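 Vehicle-treated cultures served as reference for growth inhibition of compound-exposed mec2-1 yeast.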

[3] = NCI Yeast Anticancer Drug Screen. Data for the sgs1 mgt1 strain (AID 161);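 also: 0% = growth of cultures given vehicle only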; conditions: S. cerevisiae sgs1 mgt1 strain, at 50.0 µM, stronger effect = higher value
Summary of the method: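 Read-out: growth inhibition vs vehicle controls. Cells: mutant yeast strain deficient in DNA damage repair.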

[4] = NCI Yeast Anticancer Drug Screen. Data for the cln2 rad14 strain (AID 165);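 also: 0% = growth equal to vehicle treated cultures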; conditions: S. cerevisiae cln2 rad14 strain, at 50.0 µM, stronger effect = higher value
Summary of the method: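 Each compound was tested on cln2 rad14 yeast. Inhibition of growth was calculated against vehicle-exposed controls.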

[5] = NCI Yeast Anticancer Drug Screen. Data for the bub3 strain (AID 167); conditions: S. cerevisiae bub3 mutant strain, at 50.0 µM, stronger effect = higher value
Summary of the method: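 Mutant yeast screening strain plus compound; vehicle-treated cultures serve as the 0% inhibition reference.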

[6] = NCI Yeast Anticancer Drug Screen. Data for the mlh1 rad18 strain (AID 175); conditions: S. cerevisiae mlh1 rad18 strain growth inhibition; at 50.0 µM; stronger effect = higher value
Summary of the method: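 Vehicle-treated cultures served as the reference for growth inhibition in a yeast strain carrying DNA damage repair alterations exposed to each compound.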

Measured: growth inhibition

Cc1cc(C)c2c(=O)n(-c3ccc(Br)cc3)c(=S)n(-c3ccc(Br)cc3)c2n1
inactive: [1] 19.2% | [2] 4.35% | [3] -3.2% | [4] 12.8% | [5] -3.85% | [6] 23.5%

NC(=O)N/N=C/C(/C=N/NC(N)=O)[N+](=O)[O-]
inactive: [1] -3.8% | [2] -7.4% | [3] -10.3% | [4] -1.75% | [5] -14.6% | [6] 6.8%

C/C(=N\N=C(N)N)c1sc(-c2nc(C)c(/C(C)=N/N=C(N)N)s2)nc1C
inactive: [1] 4.35% | [2] -11.2% | [3] -13.3% | [4] 26.4% | [5] 6.85% | [6] 19.6%

O=C(O)CCc1c[nH]c(=S)[nH]1
inactive: [1] 10% | [2] 3.75% | [3] -5.85% | [4] -11.6% | [5] -1.7% | [6] -1.7%

[Cl-].[Nd+3].[O-]/N=C(\c1ccccc1)c1ccccn1.[O-]/N=C(\c1ccccc1)c1ccccn1.[O-]/N=C(\c1ccccc1)c1ccccn1
inactive: [1] 50.1% | [2] 35.4% | [3] 42.6% | [4] 25.2% | [5] 47% | [6] 58%

Cc1[nH]c(=O)n2c(C)nnc2c1C(=O)Nc1cc(Cl)cc(Cl)c1
inactive: [1] 15.2% | [2] -0.45% | [3] 39% | [4] 18.4% | [5] 7.5% | [6] 31.2%

N#C/C(=C/NC(=S)Nc1ccccc1)C(N)=O
inactive: [1] -31.6% | [2] -30.8% | [3] -26.8% | [4] -20% | [5] -15.7% | [6] -16.5%

C=CC(CCCC(C=C)OC(C)=O)OC(C)=O (stereo not given)
inactive: [1] 2.2% | [2] -4.95% | [3] -0.65% | [4] -18.1% | [5] 5.6% | [6] 5.5%

O=c1n(-c2ccccc2)c(=O)n2n1C1C3C4C5C1C5C2C43 (stereo not given)
inactive: [1] -8.4% | [2] 8.95% | [3] 12.3% | [4] 5.85% | [5] 5% | [6] 12.8%

Cn1cnc([N+](=O)[O-])c1Cl
inactive: [1] 43.4% | [2] -3.6% | [3] -2.2% | [4] -7.55% | [5] 19.2% | [6] -1.1%

COCc1cc(C(C)(C)C)cc(CNC2CCCCC2)c1O
inactive: [1] 16% | [2] 12.2% | [3] 27.1% | [4] 13.4% | [5] 12.5% | [6] 10.7%

CON(C)C(C#N)=C(C#N)C#N
inactive: [1] 9.75% | [2] 1.85% | [3] 21.1% | [4] 7.05% | [5] 8.1% | [6] 25.2%

Nc1nc(=O)n(C2CC(O)C(CO)O2)cc1I (stereo not given)
inactive: [1] -43.3% | [2] 1% | [3] 7.55% | [4] -17.2% | [5] -0.8% | [6] 11.2%

O=C(O)/C=C/C(=O)Nc1ccc2c(c1)C(O)c1ccccc1-2 (stereo not given)
inactive: [1] -56.4% | [2] -12.9% | [3] -1.9% | [4] -45.7% | [5] -7.2% | [6] -4.55%

O=CNCC1(c2ccccc2)CCN(Cc2ccccc2)CC1
inactive: [1] -2.4% | [2] -23.8% | [3] 3.4% | [4] 2.05% | [5] 3.55% | [6] 8.45%

CCc1cc2c(c3c1CCCC3=O)CC1(Cc3ccc(C(=O)OC)cc3C1)C2 (stereo not given)
inactive: [1] -8.05% | [2] -28.9% | [3] -7.6% | [4] -20.6% | [5] -8.95% | [6] -39.7%

O=C(O)/C(=N\O)c1cnnn1-c1ccccc1
inactive: [1] -5.95% | [2] 11.9% | [3] -8.45% | [4] 3.35% | [5] -17.6% | [6] -25.9%

O=C(Nc1ccc([N+](=O)[O-])cc1)N1CCOCC1
inactive: [1] 4.8% | [2] -17.8% | [3] 21.5% | [4] -1.25% | [5] 25.2% | [6] 15.2%

CCN(C(=O)CCl)c1ccccc1
inactive: [1] 15% | [2] 0.35% | [3] -0.1% | [4] -12.6% | [5] -7.25% | [6] 14.2%

COc1cc(CC2COC(=O)C2Cc2ccc(O)c(OC)c2)ccc1O (stereo not given)
inactive: [1] -4.85% | [2] 12.1% | [3] 0.35% | [4] -15.8% | [5] 22.4% | [6] 6.4%
